Values joined by “and” are separate entries in the source; they are usually repeats but may differ in a detail not shown here. Equal entries are not always repeated. Out of some 5,500 compounds screened, about 2,000 (36%) were called active. Another 18% or so got no clear call; they are omitted. This is one part of the list. Values without a mark were called inactive. No stated cut-off is given here; in the data, active means normalized growth mostly below about 0.91 (no sharp cut-off); inconclusive means no clear call, values can overlap the other calls; inactive means mostly above about 0.92.
Experiment: chemical genetic growth profiling, strain panel (AID 1159580);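 further: tested at 20 µM; growth read once vehicle control cultures reached saturation at 30 °C; 1 = growth at the plate median or of vehicle wells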
Details: S. cerevisiae deletion strains, growth OD

CC(CN(C)C)CN1c2ccccc2Sc2ccccc21 (configuration not stated)
normalized growth (locus YAL013W, strain DEP1, stronger effect = lower value): 0.993
normalized growth (locus YAL021C, strain ccr4, stronger effect = lower value): 0.99
normalized growth (locus YAL026C, strain drs2, stronger effect = lower value): 0.951
normalized growth (locus YAL030W, strain snc1, stronger effect = lower value): 1.02
normalized growth (locus YBL061C, strain skt5, stronger effect = lower value): 1.02
normalized growth (locus YBR009C, strain hhf1, stronger effect = lower value): 1.02
normalized growth (locus YBR021W, strain FUR4, stronger effect = lower value): 0.818 (active)
normalized growth (locus YBR023C, strain chs3, stronger effect = lower value): 1.02
normalized growth (locus YBR171W, strain sec66, stronger effect = lower value): 1.04
normalized growth (locus YBR229C, strain ROT2, stronger effect = lower value): 0.992
normalized growth (locus YBR231C, strain swc5, stronger effect = lower value): 1.03
normalized growth (locus YBR279W, strain paf1, stronger effect = lower value): 1.02
normalized growth (locus YCL011C, strain gbp2, stronger effect = lower value): 1.02
normalized growth (locus YCL016C, strain dcc1, stronger effect = lower value): 1.01
normalized growth (locus YCL029C, strain bik1, stronger effect = lower value): 0.989
normalized growth (locus YCL061C, strain MRC1, stronger effect = lower value): 1.02
normalized growth (locus YCL069W, strain vba3, stronger effect = lower value): 1.02
normalized growth (locus YCR088W, strain abp1, stronger effect = lower value): 1.02
normalized growth (locus YDL005C, strain med2, stronger effect = lower value): 1.02
normalized growth (locus YDL035C, strain GPR1, stronger effect = lower value): 0.985
normalized growth (locus YDL040C, strain nat1, stronger effect = lower value): 1.01
normalized growth (locus YDL074C, strain BRE1, stronger effect = lower value): 0.933
normalized growth (locus YDL101C, strain DUN1, stronger effect = lower value): 0.985
normalized growth (locus YDL134C, strain PPH21, stronger effect = lower value): 0.979
normalized growth (locus YDL185W, strain tfp1, stronger effect = lower value): 0.974
normalized growth (locus YDL192W, strain arf1, stronger effect = lower value): 0.998
normalized growth (locus YDR001C, strain nth1, stronger effect = lower value): 1.01
normalized growth (locus YDR069C, strain doa4, stronger effect = lower value): 1.01
normalized growth (locus YDR101C, strain arx1, stronger effect = lower value): 0.988
normalized growth (locus YDR137W, strain rgp1, stronger effect = lower value): 1.22 [resistant] (active)
normalized growth (locus YDR150W, strain NUM1, stronger effect = lower value): 1.01
normalized growth (locus YDR159W, strain sac3, stronger effect = lower value): 1.03
normalized growth (locus YDR162C, strain NBP2, stronger effect = lower value): 0.991
normalized growth (locus YDR195W, strain ref2): 1.13
normalized growth (locus YDR297W, strain sur2, stronger effect = lower value): 1.01
normalized growth (locus YDR318W, strain mcm21, stronger effect = lower value): 0.974
normalized growth (locus YDR334W, strain swr1, stronger effect = lower value): 1.02
normalized growth (locus YDR335W, strain msn5, stronger effect = lower value): 1.02
normalized growth (locus YDR388W, stronger effect = lower value): 0.966
normalized growth (locus YDR392W, strain spt3, stronger effect = lower value): 1.07
normalized growth (locus YDR502C, strain sam2, stronger effect = lower value): 0.99
normalized growth (locus YEL003W, strain gim4, stronger effect = lower value): 0.988
normalized growth (locus YEL037C, strain rad23, stronger effect = lower value): 1.01
normalized growth (locus YEL061C, strain CIN8 (second series), stronger effect = lower value): 1.02
normalized growth (locus YEL061C, strain CIN8, stronger effect = lower value): 0.994
normalized growth (locus YER015W, strain faa2, stronger effect = lower value): 1.03
normalized growth (locus YER016W, strain bim1, stronger effect = lower value): 1.02
normalized growth (locus YER110C, stronger effect = lower value): 0.999
normalized growth (locus YER111C, strain swi4, stronger effect = lower value): 1.03
normalized growth (locus YER155C, strain BEM2 (second series), stronger effect = lower value): 1.04
normalized growth (locus YER155C, strain BEM2, stronger effect = lower value): 0.99
normalized growth (locus YER167W, strain BCK2, stronger effect = lower value): 0.997
normalized growth (locus YFR010W, strain ubp6, stronger effect = lower value): 0.985
normalized growth (locus YGL078C, strain dbp3, stronger effect = lower value): 0.986
normalized growth (locus YGL086W, strain mad1, stronger effect = lower value): 0.991
normalized growth (locus YGL167C, strain pmr1, stronger effect = lower value): 1.03
normalized growth (locus YGL173C, strain kem1, stronger effect = lower value): 1.03
normalized growth (locus YGL227W, strain vid30, stronger effect = lower value): 1.02
normalized growth (locus YGL240W, strain doc1, stronger effect = lower value): 1.03
normalized growth (locus YGL248W, strain PDE1, stronger effect = lower value): 0.995
normalized growth (locus YGL253W, strain hxk2, stronger effect = lower value): 1.02
normalized growth (locus YGR078C, strain PAC10, stronger effect = lower value): 0.958
normalized growth (locus YGR135W, strain pre9, stronger effect = lower value): 0.944
normalized growth (locus YGR229C, strain SMI1, stronger effect = lower value): 0.911
normalized growth (locus YGR252W, strain gcn5, stronger effect = lower value): 0.917
normalized growth (locus YHR013C, strain ard1, stronger effect = lower value): 1.04
normalized growth (locus YHR027C, strain rpn1, stronger effect = lower value): 1.05
normalized growth (locus YHR030C, strain SLT2, stronger effect = lower value): 0.983 and 1
normalized growth (locus YHR079C, strain IRE1 (second series), stronger effect = lower value): 0.985
normalized growth (locus YHR079C, strain IRE1, stronger effect = lower value): 0.993
normalized growth (locus YHR094C, strain hxt1, stronger effect = lower value): 0.993
normalized growth (locus YHR129C, strain ARP1, stronger effect = lower value): 0.989
normalized growth (locus YHR142W, strain chs7, stronger effect = lower value): 1.01
normalized growth (locus YHR200W, strain rpn10, stronger effect = lower value): 0.988
normalized growth (locus YIL066C, strain RNR3, stronger effect = lower value): 0.972
normalized growth (locus YIL073C, strain SPO22, stronger effect = lower value): 0.991
normalized growth (locus YIL125W, strain kgd1, stronger effect = lower value): 0.996
normalized growth (locus YIR030C, strain dcg1, stronger effect = lower value): 0.989
normalized growth (locus YJL092W, strain hpr5, stronger effect = lower value): 1.01
normalized growth (locus YJL095W, strain BCK1 (second series), stronger effect = lower value): 1.01
normalized growth (locus YJL095W, strain BCK1, stronger effect = lower value): 0.861 and 1
normalized growth (locus YJL115W, strain asf1, stronger effect = lower value): 1.01
normalized growth (locus YJL129C, strain trk1, stronger effect = lower value): 1.11
normalized growth (locus YJL134W, strain LCB3, stronger effect = lower value): 0.992
normalized growth (locus YJL154C, strain vps35, stronger effect = lower value): 1.02
normalized growth (locus YJL164C, strain tpk1, stronger effect = lower value): 1.02
normalized growth (locus YJL166W, strain qcr8, stronger effect = lower value): 1.02
normalized growth (locus YJL168C, strain set2, stronger effect = lower value): 0.993
normalized growth (locus YJL187C, strain SWE1 (second series), stronger effect = lower value): 0.957
normalized growth (locus YJL187C, strain SWE1, stronger effect = lower value): 1.01
normalized growth (locus YJR043C, strain POL32, stronger effect = lower value): 1.02
normalized growth (locus YJR066W, strain TOR1, stronger effect = lower value): 0.937
